Source: PubChem (The Scripps Research Institute Molecular Screening Center)
FBW7 act = human FBW7 E3 ligase activation, primary screen; Q969H0; AlphaScreen FBW7–phospho-cyclin E peptide binding, activator screen; normalized activity (activation), % at 26.1 µM; 650,000 compounds, 0.13% hits; AID 1259310; in the data active = normalized activity above about 1.9%;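 also: purified mutant Fbw7 with reduced substrate affinity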
TEAD-YAP block = TEAD-YAP interaction inhibition; HEK-TIYL cells, TEAD-Gal4/YAP UAS-luciferase luminescence; inhibition, % at 9.12 µM; 640,000 compounds, 1.4% hits; AID 1259422; in the data active = inhibition above about 32%;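 also: 0% = median of test compound wells and 100% = reference inhibitor wells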
MITF primary = human MITF inhibition, primary screen; AlphaScreen MITF homodimerization, bead proximity signal; inhibition, % at 2.6 µM; 650,000 compounds, 0.91% hits; AID 1259374; O75030; in the data active = inhibition above about 50%;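 also: 0% = vehicle wells with protein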
GPR151 activ = activates the human receptor GPR151; Q8TDV0; 650,000 compounds, 1% hits; PathHunter beta-arrestin GPR151 cells, luminescence; AID 1508602; activation, % at 11.2 µM; in the data active = activation above about 4.9%;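 also: 0% = median of compound wells and 100% = cells with positive control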
Target sequence (Q8TDV0 whole entry, looked up): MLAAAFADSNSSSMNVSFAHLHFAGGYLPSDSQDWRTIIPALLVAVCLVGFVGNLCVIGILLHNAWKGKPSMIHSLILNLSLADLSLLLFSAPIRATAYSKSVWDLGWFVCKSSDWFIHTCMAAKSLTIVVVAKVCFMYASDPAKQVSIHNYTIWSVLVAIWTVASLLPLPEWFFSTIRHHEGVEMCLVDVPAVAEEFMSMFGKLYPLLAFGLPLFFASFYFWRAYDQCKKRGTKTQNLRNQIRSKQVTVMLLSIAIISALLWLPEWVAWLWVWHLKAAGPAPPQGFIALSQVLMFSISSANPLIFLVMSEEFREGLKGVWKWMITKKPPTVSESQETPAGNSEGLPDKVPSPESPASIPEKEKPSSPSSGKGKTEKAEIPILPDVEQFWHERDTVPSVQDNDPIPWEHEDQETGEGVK
An asterisk follows results filed as active. Only some compounds are listed: those with a hit (about 3.4% of all), similar ones and a draw of the others.

SMILES | FBW7 act | TEAD-YAP block | MITF primary | GPR151 activ
O=C(NCCc1nc(-c2ccccc2)cs1)c1cccc(C(=O)NCCc2nc(-c3ccccc3)cs2)c1 | 0 | 48* | -3 | 1
c1ccc(-c2cc(N3CCc4ccccc4C3)nc(-c3ccccn3)n2)nc1 | -1 | 69* | 85* | 1
O=C(O)CCNC(=O)/C(=C/c1ccc(Cl)cc1)NC(=O)c1ccccc1 | 0 | 8 | 0 | 2
C/C=C/COC(=O)C1=C(C)NC(=O)NC1c1ccc(Cl)cc1Cl (configuration not stated) | 0 | 64* | 5 | 0
CC(C)(C)NS(=O)(=O)c1cccc2nonc12 | 0 | 9 | 7 | -1
CC(C)(C)CC(=O)N1CCN(c2ncccn2)CC1 | 0 | 7 | -1 | 4
O=C(Nc1ccc(F)cc1)c1ccc(Cl)c(S(=O)(=O)N2CCOCC2)c1 | 0 | -2 | 7 | 0
CC[C@]1(O)CC2CN(CCc3c([nH]c4ccccc34)[C@@](C(=O)OC)(c3cc4c(cc3OC)N(C)[C@H]3[C@@](O)(C(=O)OC)[C@H](OC(C)=O)[C@]5(CC)C=CCN6CC[C@]43[C@@H]65)C2)C1 (some centres not stated) | 0 | 59* | -7 | 2
CC(=O)Nc1cccc(-c2cnc3c(N4CCN(C)CC4)nccn23)c1 | -1 | -68 | 13 | 1
O=C(NC1CC1)c1ccc2cncc(-c3cc4ccccc4o3)c2n1 | 0 | 50* | 2 | -1
CCOc1ccccc1NC(=O)C(=O)N/N=C/c1cccc(Cl)c1Cl | 0 | 8 | 3 | 0
CCOC(=O)C1=C(C)NC2=C(C(=O)CC(C)(C)C2)C1c1cccc(OC)c1O (configuration not stated) | 1.9* | 11 | 4 | -1
CCCCc1ccc(C(=O)Oc2ccc(-c3ccc(CCC)cn3)cc2)cc1 | 0 | 70* | -4 | 0
O=C(c1ccccc1)n1c2ccccc2c2ccccc21 | 0 | 36* | 18 | 0
CCCC(=O)NC(c1ccc(OC)c(OC)c1)c1ccc2cccnc2c1O (configuration not stated) | -2 | 88* | 45 | 0
CN(C)C(=O)n1nnc2ccccc21 | 0 | 59* | 14 | 0
Nc1cc(Cl)ccc1C(=O)OCC(=O)Nc1ncc(C(F)(F)F)cc1Cl | 0 | 7 | 0 | -1
CCOc1ccccc1N1CCN(C(=O)c2cc(OC)c(OC)c(OC)c2)CC1 | 0 | 64* | -4 | 1
Cc1ccc(CN2C(=O)C3(OCCCO3)c3ccccc32)cc1 | 0 | -1 | -8 | 0
O=C(NNC(=S)NC1CCCCC1)NC12CC3CC(CC(C3)C1)C2 | 0 | -4 | 7 | 0
O=C(NN=C1CCCC1)c1n[nH]c2c1CCC2 | 0 | 64* | 5 | 1
COc1ccc(S(=O)(=O)N2CCN(Cc3cc(OC)ccc3OC)CC2)cc1 | 0 | 1 | 5 | 0
CCOC(=O)CN(Cc1cc(OC)c(OC)c(OC)c1)S(=O)(=O)c1ccc(F)c(C)c1 | 0 | -15 | 15 | 0
COc1ccc(C2CC(=O)C3=C(C2)NC(C)=C(C(=O)OC(C)C)C3c2ccc(F)cc2)cc1OC (configuration not stated) | 0 | 42* | -14 | 0
O=C(NNS(=O)(=O)c1cccs1)c1cccc(S(=O)(=O)N2CCOCC2)c1 | 0 | 3 | 7 | 2
SMILES | FBW7 act | TEAD-YAP block | MITF primary | GPR151 activ
CN(CC1=CC[C@H]2C[C@@H]1C2(C)C)Cc1nnc(SCc2ccncc2)n1C | 0 | 1 | -2 | -1
c1ccc2c(c1)OCC(c1nc3ccc(-c4ncnc5[nH]ccc45)cc3[nH]1)O2 (configuration not stated) | 0 | 49* | 5 | 0
Oc1cc(CN2CCCCC2)c(O)cc1CN1CCCCC1 | 0 | 8 | 46 | 3
Cc1ccc(NC(=O)CSc2nc3cc(C(=O)NCCCOC(C)C)ccc3c(=O)n2Cc2ccco2)cc1Cl | 0 | -7 | 6 | -1
COc1cncc(-c2cncc(-c3ccc(Oc4ccccc4)cc3)n2)c1 | 0 | 2 | 23 | 1
CC(C)n1cnc2c(Nc3ccc4c(c3)OCO4)nc(Nc3nccc4ccccc34)nc21 | 0 | 36* | 5 | -1
CCCOc1ccccc1OCC(=O)NNC(=O)c1ccc(C(C)(C)C)cc1 | 0 | 13 | 8 | 0
O=[N+]([O-])c1ccccc1C1CC(c2ccccc2)=NN1 (configuration not stated) | 0 | 40* | -3 | 1
CC(C)(C)OC(=O)N/N=C\c1cccs1 | 5.6* | -27 | 4 | -1
O=C(O)C1CCCCC1C(=O)Nc1ccc(Oc2cccc3ccccc23)cc1 (configuration not stated) | 0 | 71* | 6 | 0
Cc1ccc2c(CN3C(=O)C4CC=CCC4C3=O)cc(=O)oc2c1C (configuration not stated) | 0 | -1 | 0 | 0
COc1cc(CCC(=O)N2CCCCC2c2nc3cc(C)c(C)cc3[nH]2)on1 (configuration not stated) | 0 | 41* | -1 | -1
O=C(Nc1ccc2c(c1)CN(C1CCSCC1)CC2)C1(c2ccccc2)CC1 | 0 | 1 | -18 | 0
CCC(C)C1N=C2c3ccccc3N=C(SCC(=O)c3ccc(O)c(O)c3)N2C1=O (configuration not stated) | 0 | 0 | 61* | 0
CC(=O)c1cccc(NC(=O)CSc2nnc3c4ccccc4n(CCc4ccccc4)c3n2)c1 | 0 | 40* | 2 | 2
O=C(CSc1nnc(-c2ccccn2)n1-n1cccc1)Nc1ccc(Oc2ccccc2)cc1 | 0 | 3 | 18 | -1
COc1ccc2occ(C(=O)c3oc4ccccc4c3N)c2c1 | 0 | 32* | -2 | -5
C/C(=N\Nc1nc2ccccc2[nH]1)c1ccccc1O | -1 | -16 | 52* | 0
CCCNC(=O)C1CSC(c2ccccc2)N1C(=O)Nc1ccccc1OC (configuration not stated) | 0 | -3 | -4 | 0
Oc1ccc(CCNc2nc(NCCN3CCOCC3)nc3c2ncn3-c2ccccc2)cc1 | 0 | 37* | 7 | -2
Nc1ccc(Cl)c(-c2nc3cc(Cl)ccc3o2)c1 | 1 | -66 | 23 | -1
CCOc1cc(N2CCOCC2)c(OCC)cc1NC(=O)c1cc(Cl)c(Cl)cc1C(=O)O | 0 | 18 | 70* | -1
COc1ccc(NS(=O)(=O)c2cc(S(=O)(=O)c3ccccc3)ccc2C)cc1 | 0 | -3 | -2 | 0
CCc1c(C(=O)N/N=C/c2ccc(O)cc2O)nnn1-c1nonc1N | 0 | 76* | 0 | -2
O=C(Nc1ccc2c(c1)OCCO2)c1cc(Br)cc(Br)c1I | 0 | 47* | 0 | 0
Cc1cc(=O)c2n(CC(=O)N/N=C/c3ccc4c(c3)OCO4)nc[n+]2[nH]1 | 0 | -2 | -8 | 0
CC(=O)c1ccc(Nc2ccc(-c3ccccc3F)nn2)cc1 | 0 | 57* | 2 | 0
Cc1cccn2c(=O)c3cc(C(=O)NC4CCCCC4)c(=N)n(CCCn4ccnc4)c3nc12 | 2.1* | 4 | 15 | -1
COc1ccc(Cl)cc1Nc1nc(Cc2ccccc2)nc2sc(C)c(C)c12 | 0 | 6 | 13 | 0
Cc1ccc(-c2nnc(SCC(=O)Nc3nc4c(s3)CCCC4)o2)cc1 | 0 | -2 | 1 | -1
